Screening results as filed in PubChem BioAssay.
This is a sample that favours compounds with a hit; in the whole collection about 3.5% have one here.
MITF inh: MITF inhibitors, primary screen, biochemical, AlphaScreen, human | Microphthalmia-associated transcription factor (Homo sapiens), O75030 | AlphaScreen MITF homodimerization, bead proximity signal | inhibition, % at 2.6 µM | 0.91% of 650,000 active; in the data active means inhibition above about 50%;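 further: 0% = vehicle wells with protein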
FBW7 act: FBW7 E3 ligase activators, primary screen, biochemical, AlphaScreen, human; F-box/WD repeat-containing protein 7 (Homo sapiens), Q969H0; 0.13% of 650,000 active; AID 1259310, 2017; AlphaScreen FBW7–phospho-cyclin E peptide binding, activator screen; normalized activity (activation), % at 26.1 µM; in the data active means normalized activity above about 1.9%;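 further: purified mutant Fbw7 with reduced substrate affinity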
GPR151 activ: activators of human GPR151, primary screen, cell-based, PathHunter beta-arrestin, luminescence; 1% of 650,000 active; activation, % at 11.2 µM; PathHunter beta-arrestin GPR151 cells; in the data active means activation above about 4.9%;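 further: 0% = median of compound wells and 100% = cells with positive control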
Target sequence (Q8TDV0 whole entry, looked up): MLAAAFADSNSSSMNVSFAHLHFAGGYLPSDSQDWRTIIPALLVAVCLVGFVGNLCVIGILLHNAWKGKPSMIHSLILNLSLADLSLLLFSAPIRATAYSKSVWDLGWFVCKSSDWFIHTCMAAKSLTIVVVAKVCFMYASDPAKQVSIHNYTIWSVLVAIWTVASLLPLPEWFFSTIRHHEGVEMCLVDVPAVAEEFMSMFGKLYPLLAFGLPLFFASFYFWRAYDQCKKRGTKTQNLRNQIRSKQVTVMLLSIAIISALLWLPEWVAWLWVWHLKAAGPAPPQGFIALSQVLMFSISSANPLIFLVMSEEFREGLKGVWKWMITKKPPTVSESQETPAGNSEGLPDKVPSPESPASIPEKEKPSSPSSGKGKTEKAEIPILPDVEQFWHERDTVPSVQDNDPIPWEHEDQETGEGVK
TEAD-YAP inh: TEAD-YAP interaction inhibition, primary screen, TEAD-YAP interaction inhibitor project, luminescence, HEK-TIYL cells | 1.4% of 640,000 active | inhibition, % at 9.12 µM | AID 1259422, 2018 | TEAD-Gal4/YAP UAS-luciferase luminescence; in the data active means inhibition above about 32%;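 further: 0% = median of test compound wells and 100% = reference inhibitor wells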
Starred values were filed as active, the others as inactive; x = no result given.

SMILES	MITF inh	FBW7 act	GPR151 activ	TEAD-YAP inh
COCCNC(=O)c1oc2ccc3c(c2c1C)C(=O)CC1(CCCCC1)O3	-2.8	-0.1	0.0	-0.2
O=C(NCCCN1CCOCC1)C(=O)Nc1ccccc1Cl	9.7	0.0	0.8	-4.3
O=C(NCc1cccnc1)/C(=C\c1ccc(Br)cc1)S(=O)(=O)c1ccccc1	-5.1	-0.1	-0.5	85.6*
N#CCOc1ccccc1/C=N/n1nnnc1N	8.9	1.9*	1.2	11.1
CCOC(=O)C1CCCc2c1[nH]c1ccc(Cl)cc21 (stereo unspecified)	11.6	0.6	1.7	38.9*
CC1=C(C(=O)Nc2nc3ccccc3s2)C(c2ccc(Cl)cc2)C2=C(CC(C)(C)CC2=O)N1 (stereo unspecified)	-10.6	0.3	1.7	7.6
Cc1cc(NCc2cccnc2)n2nc(C)c(-c3ccc(F)cc3)c2n1	-5.3	-0.2	0.2	1.3
c1ccc(CN2CCC(Nc3ncnc4ccccc34)CC2)cc1	-9.8	-0.1	-0.2	33.4*
O=C(NC1CCNCC1)c1ccncc1Cl	12.8	-0.2	0.6	2.5
CS(=O)(=O)N(CC(=O)Nc1ccccc1Sc1ccccc1)c1ccccc1F	-26.5	-0.2	0.8	-0.5
Oc1c(CN2CCN(c3cccc(C(F)(F)F)c3)CC2)cc(Cl)c2cccnc12	6.9	-0.9	0.5	16.1
CC(C)n1c(NCCN2CCOCC2)nc2c(Nc3ccc(N4CCOCC4)cc3)ncnc21	0.2	0.0	-0.7	-11.1
CCOC(=O)C1=C(C)N=c2s/c(=C\c3c[nH]c4ccccc34)c(=O)n2C1c1ccc(OCC)c(OCC)c1 (stereo unspecified)	10.9	0.8	-1.5	-7.2
CC(=O)c1ccccc1OCCCN1CCOCC1	31.2	0.0	-0.8	6.4
c1nc(NCC2CCCCC2)c2ccsc2n1	-9.2	0.0	0.0	36.2*
O=C(NC(=S)NCc1cccnc1)c1ccc2c(c1)OCO2	-0.5	-0.3	3.4	-3.7
CCC(=O)NC(c1cccs1)c1ccc2cccnc2c1O (stereo unspecified)	30.2	-0.8	1.0	76.6*
CCOC(=O)N1CCc2c(sc(NC(=O)/C=C/c3ccccc3Cl)c2C#N)C1	-6.3	-0.1	-0.7	-2.3
Cc1cc(C)n(-c2ncc(-c3ccc([N+](=O)[O-])cc3)cn2)n1	-4.3	0.3	-1.2	58.8*
CC(=O)CSc1ccc(-c2nc3cc(C)c(C)cc3[nH]2)cn1	-4.9	-0.2	-1.3	81.4*
O=C1OC(c2ccc(Cl)c([N+](=O)[O-])c2)=N/C1=C/c1cccc(Cl)c1	1.4	-0.1	-0.6	-1.7
O=C(Nc1ccc2ccccc2c1)c1ccc(C2CCCCC2)cc1	-1.7	0.0	1.0	33.6*
CCCCC(=O)OCCN1C(=O)c2cccc3c(N4CCOCC4)ccc(c23)C1=O	-31.2	3.4*	1.1	-23.2
CCOC(=O)c1oc2c(C)c(O)ccc2c(=O)c1-c1nncn1-c1ccccc1	2.9	0.0	-0.7	2.4
O=C(Nc1ccc(Br)cc1)c1ccc(F)c(S(=O)(=O)NCc2ccco2)c1	-3.6	-0.1	-0.4	43.0*
SMILES	MITF inh	FBW7 act	GPR151 activ	TEAD-YAP inh
O=C(Nc1cccc(Cl)c1)c1ccc(Cl)c([N+](=O)[O-])c1	26.9	0.1	-0.8	45.2*
CN1CCN(c2cc(-c3ccncc3)nc(-c3cccnc3)n2)CC1	0.4	0.0	2.6	60.8*
CCCc1ccc(OCC(=O)NNC(=O)c2ccccc2C)cc1	-12.2	0.0	0.0	-0.8
COc1cccc(NC(=O)N2CCn3cccc3C2c2ccc(F)cc2)c1 (stereo unspecified)	8.0	-0.1	-0.8	-2.4
O=C1N=c2ccc(Br)cc2=C1c1sc(Nc2cccc(O)c2)nc1O	16.2	0.2	3.0	9.1
c1ccc(CNc2ncnc3sccc23)nc1	8.8	0.2	-0.6	-5.3
CCOC(=O)c1[nH]c(C)c(C(=O)Nc2cccc(F)c2)c1C	7.6	0.6	0.4	42.6*
COc1cc(C(Nc2cc(C)ccn2)c2ccc3cccnc3c2O)ccc1O (stereo unspecified)	54.3*	-0.4	0.8	-11.2
CCN(CC)c1ccc(/C=N/NC(=O)c2cc(C)oc2C)c(O)c1	9.8	-1.1	-4.1	53.4*
N#Cc1c(NC(=O)COc2cccc3ccccc23)sc2c1CCCC2	15.3	2.0*	1.5	-10.8
O=C1CC(c2ccc([N+](=O)[O-])cc2)Sc2ccccc2N1 (stereo unspecified)	-6.8	-0.1	0.2	6.0
Cc1ccc(NC(=O)CN(C)C(=O)CSc2nnc(-c3ccc(Cl)cc3)o2)cc1	-5.3	-0.1	0.5	-8.0
COCCNC(=O)[C@@H]1C[C@H](NCc2ccc(C(C)C)cc2)CN1Cc1ccccc1Cl	7.2	0.7	1.4	-10.0
CC(=O)N1CCc2c(sc(NC(=O)CCc3ccccc3)c2C(N)=O)C1	9.2	0.0	-0.5	51.2*
CC(C)(C)c1ccc(C(=O)O/N=C(\N)c2ccccc2)cc1	-1.5	0.0	0.2	85.8*
COc1ccc(-c2ccc(/C=C3\C(=O)N(c4ccc(C(=O)O)cc4)N=C3C)o2)c([N+](=O)[O-])c1	-4.8	-0.3	4.5	4.4
CC(=O)N1CCC(N(CCC(C)C)C(=S)Nc2ccc(C)cc2)CC1	-1.7	0.0	2.4	-7.6
CCCCCSc1nnc2c(n1)OC(c1ccc(O)c(O)c1)Nc1ccccc1-2 (stereo unspecified)	23.1	0.0	0.8	-2.2
COc1ccccc1CNS(=O)(=O)c1ccc(F)c(C(=O)Nc2ccc(Cl)cc2)c1	0.9	-0.2	1.5	6.9
COc1ccc(NC(=O)COc2c(C)ccc(C)c2C)cc1	4.8	-0.1	2.0	45.8*
Cc1ccc(-n2cc(-c3ccccc3)c3c(NCc4ccccc4)ncnc32)cc1	-2.0	0.3	0.1	11.6
COC(=O)c1c(NC(=O)c2ccc(Cl)cc2)sc2c1CCN(C(C)=O)C2	-15.7	3.3*	-0.4	12.8
COc1cccc(-c2nc3nc(C)c(CCC(=O)NC4CCCCC4)c(C)n3n2)c1	12.6	0.8	0.0	-7.5
CC(C)n1c(NCCCN2CCCC2=O)nc2c(Nc3ccccc3)ncnc21	-6.1	-0.1	-7.6	35.4*
CCOC(=O)CNC(=O)c1ccc(C(C)C)cc1	3.9	-0.1	-1.6	48.1*
SMILES	MITF inh	FBW7 act	GPR151 activ	TEAD-YAP inh
Cc1cc(O)c(C(=O)/C=C/c2ccccc2Br)c(=O)o1	-12.3	0.0	0.2	-2.2
O=C(O)c1cccc(N/N=C/c2cccc3ccccc23)c1	7.2	-0.1	0.9	10.9
O=C(Cn1nnc(-c2ccccc2NC(=O)c2cccc(F)c2)n1)NCc1cccs1	-0.3	0.4	-0.3	3.5
COc1cc2c(cc1OC)C(c1cccs1)N(C(=O)c1cccnc1)CC2 (stereo unspecified)	9.9	-1.0	-1.9	45.7*
CCN(Cc1c(O)ccc2c(=O)c(-c3ccc(OC)c(OC)c3)c(C(F)(F)F)oc12)C1CCCCC1	7.5	-0.1	-1.1	-0.7
COc1cc(Nc2cccc(C(=O)NCCc3ccc(O)cc3)n2)cc(OC)c1OC	13.0	0.0	0.9	34.9*
Cc1ccc(NCC(O)Cn2c3ccc(Br)cc3c3cc(Br)ccc32)cc1 (stereo unspecified)	-6.9	-0.1	-0.2	11.4
CCc1cccc2c1N=C/C2=C\c1c(O)n(Cc2ccccc2)c(=O)[nH]c1=O	3.2	-0.5	-2.1	-8.9
